Assay outcomes from PubChem.
D1 potentiator: enhances dopamine response at the human D1 receptor | 0.036% of 360,000 active | AID 504651 | potentiation, % at 10 µM | HEK293 TREx D1 cells, calcium flux, dopamine EC20 potentiation | P21728; in the data active = potentiation above about 30%; also: 0% is about no effect
D3 ag: D3 dopamine receptor (human) agonism. P35462. D3R DiscoveRx beta-arrestin cells, luminescence, 90 min. max activation, %. 0.58% of 410,000 active. AID 652048; in the data active = max activation above about 30%; also: 0% is about no effect
Target sequence (P35462 whole entry, looked up): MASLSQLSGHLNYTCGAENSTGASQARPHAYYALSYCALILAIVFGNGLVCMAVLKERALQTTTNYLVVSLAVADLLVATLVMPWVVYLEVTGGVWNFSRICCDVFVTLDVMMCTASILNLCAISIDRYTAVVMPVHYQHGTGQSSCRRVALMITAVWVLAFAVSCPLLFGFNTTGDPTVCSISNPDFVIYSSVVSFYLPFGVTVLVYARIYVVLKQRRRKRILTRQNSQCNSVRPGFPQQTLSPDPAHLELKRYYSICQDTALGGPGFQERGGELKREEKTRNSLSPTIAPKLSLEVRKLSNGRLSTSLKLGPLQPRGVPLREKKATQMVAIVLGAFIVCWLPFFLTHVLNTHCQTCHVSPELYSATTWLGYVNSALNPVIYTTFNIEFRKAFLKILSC
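Agonist mode: compounds and dopamine controls were applied to plated cells for 90 min at 37 degrees C after an overnight attachment at 1500 cells/well. Luminescent read-out followed 30 - 60 minutes at room temperature with DiscoveRx detection reagent.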
D1 agonist: human D1 receptor agonism; P21728; HEK293 T-REx D1 cells, calcium flux, agonist mode; activation, % at 2 µM; 1% of 360,000 active; AID 504660; in the data active = activation above about 30%; also: 0% is about no effect
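Tetracycline-induced HEK293 TREx D1 cells, force-coupled to calcium signalling, were dye-loaded with a no-wash calcium kit. Compound was pin-added after a 10 s baseline. Fluorescence was read kinetically at 1 cycle/s for 180 s, with calcium rises flagged as agonism.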
D1 antag: blocks dopamine activation of the human D1 receptor; HEK293 TREx D1 cells, calcium flux, dopamine EC80; hits give low values; activity change, negative = inhibition, % at 10 µM; 3.2% of 360,000 active; in the data active = activity change below about -30%; also: % is scaled to controls: 0 for no effect and ±100 for the full control effect
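Allosteric or orthosteric antagonism assessed as attenuation of the calcium response to EC80 dopamine, added 180 s after compound, in induced HEK293 Trex D1 cells loaded with no-wash calcium dye.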
D3 antag: blocks the human D3 dopamine receptor; max response, negative = inhibition, %; 2.5% of 360,000 active; D3R cells, DiscoveRx beta-arrestin luminescence, antagonist mode; hits give low values; AID 652054; P35462; in the data active = max response below about -50%; inconclusive = no clear call, values can overlap the other calls; also: % is scaled to controls: 0 for no effect and ±100 for the full control effect
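Cells plated overnight at 1500 cells/well, then exposed to library compounds with dopamine controls for 90 minutes at 37 degrees C. DiscoveRx reagent added for 30–60 minutes at room temperature; luminescence read, quantitative HTS format.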
* = called active by the depositor; ? = inconclusive; . = no result shown. In the library only some 6% were active in any assay of this set; here they are far more common.

SMILES	D1 potentiator	D3 ag	D1 agonist	D1 antag	D3 antag
COc1ccccc1CNC(=O)CSc1nc2nc(C)c(Cc3ccccc3Cl)c(C)n2n1	1	2	2	2	.
COc1ccc(NC(=O)c2cccc([N+](=O)[O-])c2)cc1	-14	0	5	-20	-2
CC(C)Cc1csc(NC(=O)c2ccc(Cl)cc2)c1C(=O)O	-4	6	17	-31*	0
CC(=O)c1c(C)oc2c1C(=O)c1ccccc1C2=O	-2	-17	1	1	-17
O=S(=O)(c1ccc(SCCOc2cccc(Br)c2)nc1)N1CCCC1	2	3	18	-15	14
Cc1cccc(Cn2c(=O)n(CCCC(=O)NCc3ccccc3Cl)c(=O)c3ccccc32)c1	0	-6	16	0	.
COc1ccc(OC)c(NS(=O)(=O)c2ccc(-c3cc(C)no3)s2)c1	2	-7	6	-10	.
CNc1ncnc2c1ncn2[C@H]1CN(Cc2ccccc2)C[C@@H](CO)O1	.	-8	.	.	-8
Cc1ccc(NC(=S)NCc2ccc(F)cc2)cc1	.	-5	.	.	-3
CCCC[C@@H]1CNC(=O)C(=O)N1CCCc1cc(OC)c(OC)c(OC)c1	-2	30*	2	-5	32
CCOC(=O)c1noc2ncnc(N3CCC(C)CC3)c12	-4	-7	0	8	.
O=C(O)COc1ccc(/C=C/C(=O)c2ccc(C3CCCCC3)cc2)cc1	10	-11	4	-14	?
CC12CCC(C(=O)N(CC(=O)O)C1=O)C2(C)C (configuration not stated)	5	1	0	-52*	3
O=C(COC(=O)C1CCN(c2ccc(C(F)(F)F)cn2)CC1)Nc1ccc(Cl)cn1	-18	-8	9	-59*	-6
COc1ccc(OC(C)c2nc3ccccc3[nH]2)cc1 (configuration not stated)	8	-8	0	-33*	.
Cc1oc(-c2ccc(C(=O)NCc3cccc(F)c3)cc2)nc1COc1ccccc1	-2	8	16	3	.
CCN(Cc1ccccc1)Cc1c(O)ccc2c(=O)c(-c3ccc(Cl)cc3)coc12	3	3	-1	8	.
Cc1cc(C)n2ncc(C(=O)NCc3ccccc3)c2n1	12	2	0	-4	-16
Cc1ccc(-c2csc(NC(=O)/C=C/c3cccs3)n2)cc1C	-4	-3	3	-79*	0
Cc1ccc(S(=O)(=O)/N=C2\C=C(Nc3cccc(C(=O)O)c3)C(=O)c3ccccc32)c(C)c1	1	-27	-2	2	-71*
COc1ccc(-c2oc3cc(O)c(OC)c(O)c3c(=O)c2OC)cc1	-7	-16	-1	-30*	8
Cn1c(O)c(/C=N/NC(=O)c2cc3ccccc3cc2O)c2ccccc21	.	29	147*	-17	23
O=C(NC1CC2CCCC(C1)N2Cc1ccccc1)c1cccc(F)c1 (configuration not stated)	-10	-19	5	-9	-106*
Cc1ccc(S(=O)(=O)/N=C2\C=C(Nc3ccc(O)cc3)C(=O)c3ccccc32)cc1	.	-13	.	.	-94*
CCOC(=O)c1ccccc1NC(=O)C1CC(=O)N(C2CCCCC2)C1 (configuration not stated)	2	1	7	17	15
SMILES	D1 potentiator	D3 ag	D1 agonist	D1 antag	D3 antag
CCOC(=O)c1c(NC(=O)/C=C/c2ccc(OCC)cc2)sc(C)c1C	-3	7	3	-80*	.
CCN(CC)S(=O)(=O)c1ccc2c(c1)N(CC(=O)Nc1c(C)cccc1C)C(=O)C1CCCN21 (configuration not stated)	-1	3	-1	2	.
CC(C)(C)c1ccc(C2=NC(C)(C)N(CC(=O)Nc3ccc(F)c(F)c3)C2=O)cc1	-2	3	9	-5	.
O=C1[C@H]2[C@@H](/C=C/c3ccccc3)N3C(=O)CN(CCO)C(=O)[C@@]3(Cc3ccccc3)[C@H]2C(=O)N1c1ccccc1	-4	-40	1	-2	-1
CCc1ccc(Cn2nnc(C(=O)Nc3ccc(OC)cc3OC)c2N)cc1	.	0	33*	14	-9
CCN(C(=O)COC(=O)c1c(C)nsc1NC)c1ccccc1	.	4	31*	-3	21
CN1CCc2c(sc3c2C(=O)NC(c2ccc4c(c2)OCO4)N3)C1 (configuration not stated)	0	-17	11	11	-126*
O=[N+]([O-])c1c(Nc2ccccn2)cc(Cl)c2nonc12	-4	-16	1	-2	-86*
CCC(C)NC(=O)c1cc2c(Cl)nc3ccc(C)cc3c2s1 (configuration not stated)	-1	5	0	-2	.
Cc1cc(-c2ccc(F)cc2)nc2cc(C(N)=O)nn12	10	-16	1	-8	-76*
CCOc1ccccc1NS(=O)(=O)c1cc2[nH]c(=O)c(=O)[nH]c2cc1C	-1	7	-1	-1	.
Cc1cccc(C)c1NC(=O)C[N+](C)(C)CC(O)COc1cccc2ccccc12 (configuration not stated)	-4	-15	4	-3	-52*
C[Se]CC[C@H](N)C(=O)O	.	2	.	.	.
CC1(c2ccc3noc(-c4ccc(F)cc4)c3c2)OCCO1	3	5	6	-10	6
Cc1ccc(N2C(=O)C(c3c(C)[nH]n(-c4ccccc4)c3=O)(C(F)(F)F)C3=C2CC(C)(C)CC3=O)cc1 (configuration not stated)	4	3	1	13	-75*
O=C(Nc1cccc([N+](=O)[O-])c1)c1ccc(-c2ccccc2)cc1	-8	11	15	-59*	56
C=C1CC[C@H](O)CC1=C/C=C1\CCC[C@]2(C)[C@@H]([C@H](C)CCCC(C)(C)O)CC[C@@H]12	.	-1	.	.	.
CCc1ccccc1NC(=O)CSc1nncn2c1cc1oc(C)cc12	-7	3	6	3	.
CC(C)(C)OC(=O)N1CCC(c2c(C(=O)NCCN3CCCC3)cnn2-c2ccc(Cl)cc2)CC1	3	-14	0	-3	.
CCOC(=O)c1ccc(N2C(=O)C=CC2=O)cc1	1	4	-2	0	-82*
Cc1ccc2sc(N(Cc3cccnc3)C(=O)CCS(=O)(=O)c3ccccc3)nc2c1C	-2	-4	31*	.	.
COc1cccc(C(=O)NCc2cn3ccccc3n2)c1	1	-7	2	-18	.
